In the library only some 2.5% were active in any assay of this set; here they are far more common.
Pol kappa inh = DNA polymerase kappa (human) inhibition | Q9UBT6 | purified Pol kappa, fluorescent DNA synthesis assay, 10 min | Potency, µM (top dose mostly 107 µM), inactives show top-dose activity, negative = inhibition, actives largely listed as inhibitors | 400,000 tested, 0.53% active; further: on the % scale 0 is the no-effect control and ±100 the full control effect
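Enzyme at 10 nM met test compounds for 15 min at room temperature. Substrate addition (50 nM final) began the reaction, which was monitored by fluorescence at 0 and 10 min.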
WRN inhibitor = blocks human WRN helicase; Q14191; WRN helicase unwinding, fluorescent forked duplex, kinetic; Potency, µM (highest dose often 114 µM), inactives show top-dose activity change, negative = inhibition, most hits filed as inhibitors; 360,000 tested, 0.46% active; further: on the % scale 0 is the no-effect control and ±100 the full control effect; nearly all actives have a fitted effect of over 55% in size
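Enzyme (20 nM final) and test compound sit together 15 min at room temperature before substrate addition. Substrate is a single-forked duplex oligonucleotide (100 nM) labelled with fluorophore and quencher, with 2 mM ATP; helicase unwinding raises red fluorescence, read kinetically.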
L3MBTL1 block = blocks human L3MBTL1; Q9Y468; AlphaScreen L3MBTL1–H3K9me1 peptide binding; Potency, µM (series often up to 57.1 µM), for inactives: at the highest dose activity, negative = inhibition, hits mostly inhibitors; 230,000 tested, 0.66% active; further: on the % scale 0 is the no-effect control and ±100 the full control effect; nearly all actives have a fitted effect of over 60% in size
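L3MBTL1 50 nM + b-AHA-H3(1-15)K9me1 75 nM, 30 min RT; compound added, 30 min RT; streptavidin donor/Ni-chelate acceptor beads 10 ug/mL each final, 30 min RT dark; AlphaScreen read.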
Pol beta inh = inhibitors of human DNA polymerase beta; AID 485314; P06746; Potency, µM (series often up to 114 µM), without a hit: top-dose activity change, negative = inhibition, usual class: inhibitors; 340,000 tested, 1.3% active; Pol beta primer extension/strand displacement, fluorescence kinetic; further: on the % scale 0 is the no-effect control and ±100 the full control effect
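Reaction started by 50 nM substrate onto compound-treated Pol beta (10 nM, 15 min preincubation, room temperature); plates read at 0 min and 10 min. Normalized concentration-effect data fitted by four-parameter Hill equation.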
POLH inh = DNA polymerase eta (human) inhibition; Q9Y253; recombinant Pol eta, fluorescent DNA replication assay; Potency, µM (top dose mostly 114 µM), inactives show at the highest dose activity change, negative = inhibition, usual class: inhibitors; 390,000 tested, 1.2% active; further: on the % scale 0 is the no-effect control and ±100 the full control effect
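Fluorescent replication assay: 50 nM final substrate added after a 15 min room-temperature compound preincubation with 10 nM enzyme. Signal taken at 0 min and again at 10 min.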
Pol iota inh = blocks human DNA polymerase iota activity; Potency, µM (doses to about 115 µM), for inactives: top-dose activity, negative = inhibition, hits mostly inhibitors; Q9UNA4; 390,000 tested, 1% active; Pol iota fluorescent replication assay, 10 min
Target sequence (Q9UNA4 whole entry, looked up): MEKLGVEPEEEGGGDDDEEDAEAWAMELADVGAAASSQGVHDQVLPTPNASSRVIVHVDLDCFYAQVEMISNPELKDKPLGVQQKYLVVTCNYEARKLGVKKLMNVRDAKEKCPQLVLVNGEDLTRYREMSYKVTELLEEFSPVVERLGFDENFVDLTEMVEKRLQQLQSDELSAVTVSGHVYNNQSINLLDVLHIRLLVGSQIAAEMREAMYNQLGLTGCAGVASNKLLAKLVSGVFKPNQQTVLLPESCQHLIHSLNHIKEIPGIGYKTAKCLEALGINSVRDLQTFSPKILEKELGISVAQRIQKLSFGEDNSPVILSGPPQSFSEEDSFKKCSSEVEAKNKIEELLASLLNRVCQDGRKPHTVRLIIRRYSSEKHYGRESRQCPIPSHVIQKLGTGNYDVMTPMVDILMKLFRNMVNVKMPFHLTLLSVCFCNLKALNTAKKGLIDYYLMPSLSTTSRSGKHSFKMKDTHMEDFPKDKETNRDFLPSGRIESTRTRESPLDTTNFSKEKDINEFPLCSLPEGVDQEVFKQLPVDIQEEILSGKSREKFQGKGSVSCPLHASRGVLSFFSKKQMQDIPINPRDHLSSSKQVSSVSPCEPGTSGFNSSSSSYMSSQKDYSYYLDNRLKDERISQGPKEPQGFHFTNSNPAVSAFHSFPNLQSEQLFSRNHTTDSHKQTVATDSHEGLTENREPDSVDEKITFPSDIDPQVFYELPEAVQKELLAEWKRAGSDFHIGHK
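Fluorescent replication assay read twice, at 0 min and 10 min after adding 50 nM (final) substrate. Enzyme (10 nM) and compounds were first incubated 15 min at room temperature; enzyme-free buffer wells were negative controls.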
Starred values were filed as active, the others as inactive; ? = inconclusive; . = no result given; [ ] = another dose, or the depositor's remark. The call rests on the fitted dose curve; in most records, active means well fitted curve in the direction sought with a large enough effect; inconclusive means small, poorly fitted or top-dose-only effect, or another doubt; inactive means no such curve, though single readings can be large; an effect the other way counts as inactive or inconclusive. Potency means the concentration at half of the fitted maximal effect.

SMILES	Pol kappa inh	WRN inhibitor	L3MBTL1 block	Pol beta inh	POLH inh	Pol iota inh
CCOc1ccccc1C(=O)Nc1ccc(S(=O)(=O)N2CCOCC2)cc1	-15%	-7%	.	18%	-7%	9%
CN1CC(O)C2=CC(=O)C(=O)C=C21 (stereo not drawn)	0.32µM*	.	.	.	.	.
COc1cc(C(=O)NCCc2cn3ccc(C)cc3n2)cc(OC)c1OC	-11%	-14%	5%	-18%	-11%	-20%
CCc1ccc(-c2nc(SCC(=O)NC3CCS(=O)(=O)C3)n[nH]2)cc1 (stereo not drawn)	2%	-20%	4%	.	-16%	61%
CN(CC(=O)NCCc1ccc(Cl)cc1)S(=O)(=O)c1ccc2c(c1)c(=O)n(C)c(=O)n2C	11%	8%	.	14%	?	16%
CCOC(=O)C1CCN(C(=O)COC(=O)c2ccc([N+](=O)[O-])o2)CC1	-4%	16%	-6%	.	79µM*	50µM*
O=C(Nc1ccc2nc(-c3ccco3)c(-c3ccco3)nc2c1)N1CCCC1	32µM*	.	.	.	.	3.2µM*
COc1cc(/C=C2\SC(=S)N(NC(=O)c3ccccc3OC)C2=O)ccc1O	-20%	16µM*	.	18µM*	?	50µM*
O=C1C(N2CCOCC2)=C(n2nnc3ccccc32)C(=O)c2ccccc21	-7%	-1%	.	-4%	45µM*	?
CCOC(=O)C(=O)NNc1ccc(F)cc1	-7%	3%	.	4%	-20%	-8%[58.9 µM]
Cc1cc(=O)oc2cc(OCC(=O)c3ccccc3)ccc12	-5%	-14%	-1%	32%	-13%	143%
CCOc1cc(OCC)cc(C(=O)NCc2ccco2)c1	-22%	-21%	-4%	-18%	7%	?
COc1ccc(C2C(C(C)=O)=C(C)N=c3s/c(=C\c4ccc5c(c4)OCO5)c(=O)n32)c(OC)c1 (stereo not drawn)	-4%	10%	.	.	-26%	11%
COc1ccc(N(CC(=O)N/N=C/c2ccco2)S(=O)(=O)c2ccccc2)cc1	-22%	-30%	?	8.9µM*	89µM*	?
Cc1nn(Cc2ccccc2)c(C)c1NC(=O)c1noc2c1CCc1ccccc1-2	9%	-2%	.	-13%	-19%	25%
CCNc1ccc(Br)cc(C(=O)/C=C/c2ccccc2Cl)c1=O	?	?	.	.	79µM*	?
Nc1cccc2c(=O)c3ccccc3[nH]c12	-4%	-3%	.	45µM*	-7%	17%
O=C(N/N=C/c1cccc([N+](=O)[O-])c1)c1cc(-c2ccccc2)nc2ccccc12	-1%	1%	0%	11%	-7%	-1%
Cc1ccc(CNC(=O)CN2C(=O)COc3ccc(S(=O)(=O)N4CCC(C)CC4)cc32)o1	8%	12%	.	17%	-7%	29%
CCOC(=O)c1cnn(-c2nc(SC)nc3sc4c(c23)CCCC4)c1N	-8%	-2%	.	4%	-2%	-17%
COc1cc(/C=C2\CC/C(=C\c3ccc(OCCO)c(OC)c3)C2=O)ccc1OCCO	-36%	-21%[57.1 µM]	-3%	2.5µM*	?	7.1µM*
O=[N+]([O-])c1ccc(Cl)c(S(=O)(=O)Nc2ccc(-c3ccc(N4CCCC4)nn3)cc2)c1	-9%	-6%[11.6 µM]	2%	.	45µM*	?
COc1ccc(OC)c(Nc2nc(NCc3ccco3)nc(N)c2[N+](=O)[O-])c1	3%	-5%	.	8%	-10%	-7%
CC(C)c1nc2sc3c(SCC(=O)NCc4ccco4)ncnc3c2c2c1CCC2	79µM*	?	?	22µM*	6.3µM*	?
O=C(O)c1ccc(C2Nc3ccccc3-c3nnc(SCc4ccc(Cl)cc4)nc3O2)cc1 (stereo not drawn)	?	.	.	25µM*	-28%	?
SMILES	Pol kappa inh	WRN inhibitor	L3MBTL1 block	Pol beta inh	POLH inh	Pol iota inh
CC1(C)CC(=O)C2=C(C1)Nc1ccccc1NC2c1ccc(F)cc1 (stereo not drawn)	1%	-4%[57.1 µM]	-7%	-9%	0%	1%
COc1ccccc1CNC(=O)Cn1nc(C)n2cccc2c1=O	-4%	.	.	5%	2%	1%
CCOc1ccc(-n2nc(CO)c(C(=O)NCc3cccnc3)n2)cc1	-12%	.	.	-22%	-7%	2%
CCOc1ccc(CCNC(=O)CCCn2nc(C)c3sc4ccccc4c3c2=O)cc1OCC	-17%	.	.	7%	-6%	?
O=S(=O)(Nc1nc2ccccc2nc1Nc1cccc(S(=O)(=O)N2CCCCC2)c1)c1ccccc1	-16%	-31%[57.1 µM]	3%	?	89µM*	?
Cc1ccccc1N(CC(=O)NCCSCc1ccco1)S(C)(=O)=O	-11%	-18%	-15%	?	-11%	56µM*
COc1cc(/C=N/Nc2ccc(Cl)c(C(=O)O)c2)ccc1OC(=O)c1cccs1	-12%	0%[11.6 µM]	-6%	?	79µM*	80%
CCOC(=O)Cc1nnc(NC(=O)c2ncn[nH]2)s1	4%	-23%[57.1 µM]	.	0%	1%	7.1µM*
C#CCOc1ccc(Cl)cc1/C=C1/C(=O)ON=C1C	1%	-3%	.	-12%	-7%	-28%
COc1ccc(/C=N/NC(=O)c2ccc(Cl)c(S(N)(=O)=O)c2)cc1OCC(N)=O	79µM*	-22%	-10%	-25%	-3%	-19%
CCOc1ccc(N(CC)C(=O)Cc2c(C(=O)O)n(C)c3ccccc23)cc1	-6%	-1%	.	26%	1%	90%
Cc1ccc(C2CC(=O)Nc3cc4c(cc32)OCCO4)cc1Br (stereo not drawn)	-8%	.	.	2%	-19%	56%
CCOC(=O)c1c(C)[nH]c(=S)c(C#N)c1-c1ccc(Cl)cc1	-27%	4%	-1%	2%	-21%	79µM*
COc1cc(S(=O)(=O)N2CCCCC2)ccc1NC=O	-12%	-10%	.	-5%	-12%	-4%
Cc1nc(N=Nc2cc(S(=O)(=O)O)c3cc([N+](=O)[O-])cc(S(=O)(=O)O)c3c2)c(COP(=O)(O)O)c(C=O)c1O	9.5µM*	.	.	2.8µM*	0.63µM*	5µM*
CCOc1ccc(CCNC(=O)c2nnn(CC(=O)Nc3ccc(C)cc3)c2N)cc1OCC	?	-12%	.	25µM*	-1%	?

Screens: PubChem BioAssay, National Center for Advancing Translational Sciences (NCATS)
